From PubChem BioAssay (NCATS)
Results filed as inconclusive are left out. Calls of active or inactive are those of the source. Calls follow the shape of the dose curve; as a rule, active = well fitted inhibition curve with a large enough effect; inconclusive = small, poorly fitted or top-dose-only effect; inactive = flat fitted curve, though single readings scatter.

The compounds below were run against Calcium and integrin-binding protein 1 (Homo sapiens) (UniProt Q99828) (assay: Primary qHTS for Identification of Calcium Integrin Binding Protein 1 (CIB1) Competitor (AID 1508620;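 also: GST tagged CIB1 binding a fluorescein labelled alphaIIb integrin peptide tracer; top concentration of the series differs between compounds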)). Settings: CIB1-GST / FITC-alphaIIb peptide fluorescence polarization; series mostly up to 114 µM; activity change, negative = inhibition: at the top concentration.
Sequence of Calcium and integrin-binding protein 1 (Homo sapiens) (Q99828 whole entry, looked up): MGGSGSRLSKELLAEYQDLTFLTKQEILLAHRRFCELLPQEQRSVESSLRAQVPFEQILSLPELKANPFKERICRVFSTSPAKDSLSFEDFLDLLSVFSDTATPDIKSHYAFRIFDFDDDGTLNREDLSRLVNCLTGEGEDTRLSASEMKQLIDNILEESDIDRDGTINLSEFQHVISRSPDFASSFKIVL
How it was run: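 Fluorescence polarization competition: CIB1-GST (1 uM final) preincubated with compound 15 min at room temperature, then FITC-labeled alphaIIb peptide (100 nM final) added for another 15 min. Polarization read at Ex 480/Em 540.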
% is scaled to controls: 0 for no effect and ±100 for the full control effect.

Row | Structure (SMILES) | activity change, negative = inhibition | Potency
1 | O=C(Cn1cc(CNCc2ccccc2)nn1)Nc1cc(C(F)(F)F)ccc1Cl | 4.52% (inactive) | –
2 | CN1CCN(c2cc(-c3nc(Nc4ccc(F)c(F)c4)c4ccccc4n3)ccn2)CC1 | 0.877% (inactive) | –
3 | COc1cc(OC)cc(C2=Nn3c(nnc3-c3ccccc3O)SC2)c1 | -5.14% (inactive) | –
4 | Cc1ccc(NS(=O)(=O)c2ccc3c(ccn3C)c2)cc1C | 2.92% (inactive) | –
5 | C(=C/c1cccs1)/c1ccncc1 | -0.322% (inactive) | –
6 | COc1cc(OC)c(C(CC(=O)N2CC(C)CC(C)C2)c2ccc3c(c2)OCO3)c(OC)c1 (centres undefined) | -2.11% [at 228 µM] (inactive) | –
7 | Cn1c2cc(Br)sc2c2cnn(Cc3c(F)cccc3Cl)c(=O)c21 | 7.11% (inactive) | –
8 | CC(=O)Nc1sc2c(c1-c1nc3ccccc3s1)CN(C(C)C)C2 | – | inactive
9 | CCNC(=O)c1ccc(-c2ccc3ncnc(NCC(C)(C)C)c3c2)o1 | -8.62% (inactive) | –
10 | O=C(Oc1cccnc1)c1cccs1 | 7.7% (inactive) | –
11 | Cc1ccc(-c2nnc(N3CCC(C(N)=O)CC3)s2)cc1 | 4.74% (inactive) | –
12 | CC(C)c1ccccc1-c1ncc(F)c(NCC2CCN(c3cccnc3)CC2)n1 | -2.72% (inactive) | –
13 | c1cncc(CNc2ncnc3ccc(-c4ccc5c(c4)OCO5)cc23)c1 | -1.88% (inactive) | –
14 | Cc1cc(NC(=S)N2CCN(c3cccc(C(F)(F)F)c3)CC2)nc2ccccc12 | 0.0159% (inactive) | –
15 | COc1ccc(S(=O)(=O)Nc2cc(OC)cc3cccnc23)cc1 | -2.41% (inactive) | –
16 | Cc1cc2[nH]c3c(=O)n(Cc4ccccc4F)ncc3c2s1 | -0.798% (inactive) | –
17 | O=C1c2ccccc2C(=O)N1Cc1ccccn1 | -4.4% (inactive) | –
18 | O=C(Nc1ccc2c(c1)CCC2)Nc1nnc(-c2ccncc2)s1 | 0.762% (inactive) | –
19 | COc1ccc(OC)c(-c2nnc3n2N=C(c2c(OC)cccc2OC)CS3)c1 | 6.05% (inactive) | –
20 | COc1ccc(C2=Nn3c(nnc3-c3cccc(OC)c3OC)SC2)c(OC)c1 | 1.79% (inactive) | –

Row | Structure (SMILES) | activity change, negative = inhibition | Potency
21 | Cc1cc2c(s1)c1cnn(Cc3cc(F)c(F)c(F)c3)c(=O)c1n2C | 2.09% (inactive) | –
22 | CC(=O)Nc1ccc(OC2=NS(=O)(=O)c3ccccc32)cc1 | 6.15% (inactive) | –
23 | COc1ccc(C2Nc3ccccc3C(=O)N2Cc2ccc(CNC(=O)CO)cc2)cc1COc1ccc(NC(C)=O)cc1 (centres undefined) | -3.04% (inactive) | –
24 | COc1cc(-c2ccc3ncnc(NCc4ccc(C)o4)c3c2)cc(OC)c1OC | -0.742% (inactive) | –
25 | O=C1CCc2cc(S(=O)(=O)Nc3cccc4ccccc34)ccc2N1 | -0.814% (inactive) | –
26 | Cc1csc(CNc2ncnc3ccc(-c4ccc(C(C)O)o4)cc23)n1 (centres undefined) | -15.6% (inactive) | –
27 | O=C(O)C1C2C(=O)N(c3ccccc3)C[C@@]23C=C[C@@H]1O3 (some centres undefined) | 5.6% (inactive) | –
28 | COc1ccc(-c2nc3ccccc3c(=O)n2Cc2ccccc2)cc1OCc1ccc(NC(C)=O)cc1 | 1.17% (inactive) | –
29 | O=C(Nc1ccc(-c2nc3ccccc3[nH]2)cc1)Nc1ccc2occc2c1 | -1.67% (inactive) | –
30 | Cc1ccc(-c2ccc(=O)n(CC(=O)NCCCc3ccccn3)n2)cc1 | 2.36% (inactive) | –
31 | COC(=O)c1c(NC(=O)COC(=O)c2ccc(Cl)cc2[N+](=O)[O-])sc2c1CCCCC2 | -0.0089% (inactive) | –
32 | COc1ccc(C2Nc3ccccc3C(=O)N2Cc2cccc(C(F)(F)F)c2)cc1COc1ccc(NC(C)=O)cc1 (centres undefined) | 3.71% (inactive) | –
33 | Cc1cc(C)nc(NC(=S)N2CCN(c3cccc4cnccc34)CC2)c1 | -9.88% (inactive) | –
34 | O=C(Cc1ccc(Cl)c(Cl)c1)Nc1ccc(S(=O)(=O)Nc2cncnc2)cc1 | -19.8% (inactive) | –
35 | Fc1cccc(CNc2ncnc3ccc(-c4ccccc4Cl)cc23)c1 | 5.69% (inactive) | –
36 | COc1cc(F)c(S(=O)(=O)N2CCCN(S(=O)(=O)c3ccc(NC(C)=O)cc3)CC2)c(F)c1 | 2.13% (inactive) | –
37 | NC(=O)C1CCN(c2ncc(-c3cccc(N4CCCC4)c3)s2)CC1 | -12.1% (inactive) | –
38 | Cc1ccc(OCCn2c(CCNCC3CCCCC3)nc3ccccc32)cc1 | -15.8% (inactive) | –
39 | Cc1ccc(NC(=O)CN2C(=O)N/C(=C\c3ccco3)C2=O)cc1 | -21.6% (inactive) | –
